From PubChem BioAssay
Sampled rows, rich in hits. Any-hit rate of the full collection: about 1.5%.
FAK inh: FAK (human) kinase inhibition | Q05397 | biochemical FAK kinase activity assay | inhibition, %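 (tested at 7 µM)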 | hit rate 0.84% among 97,000 | AID 727; in the data active means inhibition above about 19%;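 further: 0% = DMSO and 100% = reference compound high control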
Target sequence (Q05397 whole entry, looked up): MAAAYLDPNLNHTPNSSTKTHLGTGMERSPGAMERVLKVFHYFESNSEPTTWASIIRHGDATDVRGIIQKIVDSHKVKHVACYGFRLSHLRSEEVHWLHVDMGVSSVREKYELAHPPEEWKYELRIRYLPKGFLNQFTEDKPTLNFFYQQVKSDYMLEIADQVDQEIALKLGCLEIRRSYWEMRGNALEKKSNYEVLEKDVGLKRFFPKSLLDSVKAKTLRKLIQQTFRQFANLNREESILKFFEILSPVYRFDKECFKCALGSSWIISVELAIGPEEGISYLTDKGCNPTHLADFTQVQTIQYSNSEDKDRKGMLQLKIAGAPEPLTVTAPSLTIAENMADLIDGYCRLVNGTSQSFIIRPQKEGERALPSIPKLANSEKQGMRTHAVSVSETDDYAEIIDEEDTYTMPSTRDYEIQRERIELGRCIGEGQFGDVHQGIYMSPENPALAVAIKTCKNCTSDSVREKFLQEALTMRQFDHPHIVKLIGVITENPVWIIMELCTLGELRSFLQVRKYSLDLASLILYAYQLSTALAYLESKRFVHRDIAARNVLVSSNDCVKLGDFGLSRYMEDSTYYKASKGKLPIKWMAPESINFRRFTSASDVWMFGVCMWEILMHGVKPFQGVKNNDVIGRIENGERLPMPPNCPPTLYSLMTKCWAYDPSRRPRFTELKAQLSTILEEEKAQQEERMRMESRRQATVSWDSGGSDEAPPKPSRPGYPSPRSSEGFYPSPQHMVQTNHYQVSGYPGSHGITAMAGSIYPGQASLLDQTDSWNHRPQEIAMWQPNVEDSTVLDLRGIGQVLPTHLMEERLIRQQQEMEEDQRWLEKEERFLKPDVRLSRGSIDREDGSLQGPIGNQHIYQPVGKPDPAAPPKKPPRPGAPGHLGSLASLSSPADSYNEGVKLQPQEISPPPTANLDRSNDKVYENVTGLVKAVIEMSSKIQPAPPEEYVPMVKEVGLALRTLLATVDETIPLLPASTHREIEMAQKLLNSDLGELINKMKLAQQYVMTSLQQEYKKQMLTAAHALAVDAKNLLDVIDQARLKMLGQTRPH
EphB4 antag: EphB4-ephrin-B2 interaction antagonism; EphB4 LBD / TNYL-RAW-Alexa532 peptide, fluorescence polarization; hit rate 0.15% among 97,000; P54760; AID 720; inhibition, % at 7 µM;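 active means inhibition above the screen-wide mean inhibition plus 3 SD, cut at about 15% in these data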;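 further: 0% = DMSO wells and 100% = excess unlabeled TNYL-RAW peptide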
PLK1 PBD inh: inhibitors of human Plk1 polo box domain binding | hit rate 0.13% among 97,000 | P53350 | inhibition, %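 (tested at about 20 µM)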 | AID 693 | Plk1 PBD phosphopeptide binding, fluorescence polarization; in the data active means inhibition above about 34%, passing the limit was not always enough
PLK1 inh: PLK1 (human) kinase inhibition; recombinant PLK1 kinase, TR-FRET peptide phosphorylation; AID 619; inhibition, % at 10 µM; hit rate 0.53% among 97,000; P53350;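 active means inhibition of 50% or more in the single-concentration screen; inactive means inhibition below 50%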;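 further: 0% = DMSO max control and 100% = H-89 dihydrochloride min control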
Smad3 inh: Smad3 (human) transcription factor binding inhibition | P84022 | TR-FRET Smad3/Dy647-FoxH1 peptide binding, europium anti-His | inhibition, % at 25 µM | hit rate 0.29% among 88,000 | AID 630;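 active means compounds that reduce the energy-transfer binding signal between the protein and its labelled peptide by more than half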;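 further: 0% = Smad3 plus labelled peptide maximal FRET and 100% = peptide-only background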
Redox H2O2 DR: generates H2O2 by redox cycling, flagging false Plk1 PBD hits; shares compounds with PLK1 PBD inh; redox cycling H2O2 generation, DTT, counter-screen; EC50, µM; 120 tested, under 10 active; AID 876; call rule not given here
Numbers without * were called inactive; x = no result given.

SMILES	FAK inh	EphB4 antag	PLK1 PBD inh	PLK1 inh	Smad3 inh	Redox H2O2 DR
CC(C)c1ccc(Nc2cnn(C34CC5CC(CC(CC(=O)O)(C5)C3)C4)c(=O)c2Cl)cc1	0	6	-9	-3	4	x
COc1cc(C)ccc1NC(=O)c1ccc(S(=O)(=O)N2CCOCC2)cc1	-4	-10	27	-6	-16	x
CCC(=O)Nc1ccccc1C(=O)NC1CCCCC1	-1	-2	41*	-12	-2	>50
Cc1ccc(OCC(=O)Nc2ccc(N3CCOCC3)cc2)cc1	4	-4	39*	-8	9	>50
CCc1nc2cc(Cl)c(Cl)cc2[nH]1	1	10	50*	2	-16	>50
CS(=O)(=O)N1CCN(C/C=C/c2ccccc2)CC1	-2	-3	47*	8	7	>50
CN(C)S(=O)(=O)Oc1ccsc1C(=O)Nc1cccc(Cl)c1	-2	3	-5	-7	x	x
O=C(Nc1ccccn1)C1CCN(S(=O)(=O)c2cccc3nonc23)CC1	0	4	36*	-1	1	>50
N#CC1=C(N)OC2=C(C(=O)CCC2)[C@]12C(=O)N(CC(N)=O)c1ccccc12	4	1	23	-5	13	x
CC1Cn2c(nnc2-c2cc3ccccc3cc2O)S1 (centres undefined)	2	-1	57*	-5	5	>50
CCc1ccc(C(=O)Nc2ccc(S(=O)(=O)Nc3nc(C)cc(C)n3)cc2)o1	-1	-7	3	-13	-15	x
CC1CCCC(NC2CCCCNC2=O)C1 (centres undefined)	7	1	43*	-2	1	>50
COc1ccc(NC(=O)CNS(=O)(=O)c2ccc(Cl)cc2)cc1	2	2	17	-2	15	x
O=C(c1ccc(-c2ccccc2)cc1)N1CCN(c2nc3ccccc3o2)CC1	x	x	x	x	-12	x
O=C1CN(c2ccc(Br)cc2)C(=O)N1CC(=O)N1CCCc2ccccc21	1	-2	46*	-16	15	>50
Cc1nc2cccc(C)n2c(=O)c1Cl	-1	1	42*	3	8	>50
CC(=O)c1ccc(N2CCN(C(=O)c3ccc(Br)cc3)CC2)c(F)c1	3	21*	13	-3	9	x
C=CCn1c2ccccc2c2nnc(SCc3ccc4nonc4c3)nc21	-1	0	50*	-6	3	>50
CNC(=O)CC(C(=O)O)c1ccc(OCC(C)C)cc1 (centres undefined)	-6	-3	64*	-4	-7	>50
CCSCCOC(=O)C1=C(C)NC(=O)NC1c1ccc2c(c1)OCO2 (centres undefined)	0	4	24	-14	x	x
COc1cccc(NC(=O)CN(c2ccc(C)cc2)S(=O)(=O)c2c(C)nn(C)c2C)c1	2	-8	-16	-4	-1	x
CCN(CC(=O)Nc1cc(C)nn1-c1nc(C)cc(C)n1)Cc1ccccc1	0	4	4	0	-4	x
CC(C)=CC(=O)NCCc1ccccc1	0	-11	51*	-5	1	>50
O=C1NC(c2cn(-c3ccccc3)nc2-c2cccs2)C(C(=O)c2cccnc2)C(O)(C(F)(F)F)N1 (centres undefined)	2	3	-33	-14	x	x
Cc1ccc(C)c(N2CCN(C(=O)C3CCCCN3S(=O)(=O)c3ccc(F)cc3)CC2)c1 (centres undefined)	0	0	-11	-25	9	x
SMILES	FAK inh	EphB4 antag	PLK1 PBD inh	PLK1 inh	Smad3 inh	Redox H2O2 DR
Nc1cc2nsnc2cc1Br	-3	-7	118*	25	x	13*
CCC(C)c1ccc(NC(=O)C2CC2)cc1 (centres undefined)	3	-8	63*	-12	-2	>50
CCOC(=O)c1c(NC(=O)CSc2nnc3c(n2)[nH]c2ccc(F)cc23)sc(C(C)=O)c1C	1	1	-26	-5	x	x
Cc1nn(C(C)C(=O)N2CCCCC2)c(=O)c2c1sc1ccccc12 (centres undefined)	0	-5	43*	-9	x	>50
CCC(=O)N1CCN(c2ccc(NC(=O)c3ccc4c(c3)OCO4)cc2)CC1	1	6	44*	-10	8	>50
CC(C)(O)C(=O)NN(C(=O)c1ccccc1)c1ccc2ccccc2c1	4	4	17	-12	7	x
NC(=O)C1CCN(C2=C(Cl)C(=O)c3ccccc3C2=O)CC1	12	2	66*	11	x	>50
Cc1cc(C2C(C#N)=C(N)Oc3n[nH]c(C)c32)c(C)s1 (centres undefined)	0	-1	-15	25	2	x
O=S(=O)(Cc1ccccc1)N1CCN(C/C=C/c2ccccc2)CC1	-1	-2	3	-14	-2	x
O=C(CN1C(=O)COc2ccccc21)NCc1ccc(C(=O)O)cc1	-2	-4	51*	5	2	>50
